In all, about 340,000 compounds went through this assay and about 6,400 (1.9%) were called active. About 4% were inconclusive and are not listed. Calls come from the whole dose curve; as a rule, active = well fitted falling curve with a large enough effect; inconclusive = small, poorly fitted or top-dose-only effect; inactive = no such curve, though single readings can be large or run the other way. What follows is part of a selection rich in actives, with near analogues and random picks from the rest. Entries that show only a call come without a potency.
biological target: ATP-dependent Clp protease proteolytic subunit (Bacillus subtilis (strain 168)) (UniProt P80244); test: qHTS Assay for Activators of ClpP; note: the source files actives as falling curves though it sought activators and does not explain the sign; nearly all actives have a fitted effect of over 65% in size; settings: purified B. subtilis ClpP, FRET peptide cleavage, 20 min; series mostly up to 57.5 µM
Source text: The Clp protease proteolytic subunit (ClpP) is the core unit of the Clp complex belonging to the peptidase family S14 that hydrolyzes protein into small peptides in the presence of ATP and magnesium. It is ubiquitously expressed and is the major protease in bacteria. […] Unlike common antibiotics that simply interfere with the essential enzyme activity, ADEP binding activates the ClpP core in the absence of the regulatory Clp-ATPases leading to uncontrolled proteolysis and eventually cell death. Activators binding to the docking site on ClpP can also block formation of the ClpXP and ClpA/C-P holoenzyme complexes interfering with the normal biological functions of ClpP and thus have the potential to become new anti-microbials.
To identify activators of ClpP, a FRET based quenching reversal assay was developed using a purified B. subtilis ClpP and a decapeptide substrate (FRET-FV). The FRET-FV is tagged with a fluorescent molecule amino benzoic acid (donor) at the N-terminus and a nitrotyrosine quencher (acceptor) at the C-terminus. FRET-FV cleaves upon activation of ClpP with ADEP treatement and reverses the quenching effect of the nitrotyrosine causing an increase in fluorescence emission signal at 430nm. This assay was used to screen the Molecular Libraries Small Molecule Repository (MLSMR).
NIH Molecular Libraries Probe Production Centers Network [MLPCN]
NIH Chemical Genomics Center [NCGC]
Assay Submitter (PI): Michael Maurizi, National Cancer Institute
Two and a half microL/well of purified enzyme solution (final concentrations 10 microg/mL B. subtilis ClpP in 100 mM Tris/HCl pH8, 100 mM KCl, 0.05% low protease BSA, 2.5% glycerol, 0.01% Tween-20 buffer) was dispensed into 1536-well assay plates (Greiner, black solid, medium-binding plates) with Aurora Discovery BioRAPTR Flying Reagent Dispenser (FRD, Beckton-Dickenson). Compound solution (23 nL) was transferred to the assay plate using Kalypsys pin tool equipped with a 1536-pin tool. […] FRET signals at time 0 and after 20 min room temperature incubation were obtained using the PerkinElmer Envision plate reader with 320nm excitation and 430nm emission filters. Delta FRET value (Time 20 - Time 0) was calculated and normalized to the delta FRET value of positive control ADEP (5.8 microM final concentration) and negative control DMSO and no enzyme wells.

Sequence of ATP-dependent Clp protease proteolytic subunit (Bacillus subtilis (strain 168)) (P80244 whole entry, looked up): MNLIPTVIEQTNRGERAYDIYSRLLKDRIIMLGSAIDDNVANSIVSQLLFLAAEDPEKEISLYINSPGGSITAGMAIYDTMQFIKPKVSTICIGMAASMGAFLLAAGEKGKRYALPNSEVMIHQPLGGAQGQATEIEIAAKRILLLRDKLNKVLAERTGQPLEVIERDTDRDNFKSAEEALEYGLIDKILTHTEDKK

SMILES	Potency
S=C(NCCc1ccccc1)N1Cc2cc(N3CCOCC3)ccc2-n2nncc2C1	inactive
O=c1[nH]c2ccccc2n1C1CCN(C(c2ccnc3ccccc23)c2nnnn2Cc2ccccc2)CC1 (centres undefined)	inactive
Cc1cccc(-n2c(C)nc3cc(C(=O)N4CCC5(CC4)OCCO5)ccc32)c1	inactive
COC(=O)C1=C(c2ccccc2)C[C@@H]2CC[C@H]1N2C(=O)NCc1ccco1	inactive
Cc1ccc(-c2cc(C(=O)N3CCC4(CC3)OCCO4)no2)cc1	inactive
CSCCC(c1nnnn1C(C)(C)C)N1CCC(n2c(=O)[nH]c3ccccc32)CC1 (centres undefined)	inactive
COC(=O)COc1cc(C)cc2oc(=O)c3c(c12)CCCC3	inactive
COC1C(O)C(C)OC(OC2CCC3(C=O)C(CCC4C3CCC3(C)C(C5=CC(=O)OC5)CCC43O)C2)C1O (centres undefined)	inactive
COc1cc(Cn2c(N)c(C(=O)NCc3ccco3)c3nc4ccccc4nc32)cc(OC)c1OC	28.2 µM (active)
Cc1ccc(Cn2c(C)c3cnn(CC(=O)N4CCC5(CC4)OCCO5)c(=O)c3c2C)cc1	inactive
CN(C)C(=O)Oc1ccc(OCc2cccc[n+]2C)cc1	inactive
COc1ccc(NC(=O)N2CCC3(CC2)OCCO3)c(OC)c1	inactive
COc1cc(C(=O)N2Cc3ccc(Br)cc3-n3nncc3C2)cc(OC)c1OC	inactive
CCOC(=O)c1c(N)n(CCN2CCOCC2)c2nc3ccccc3nc12	25.1 µM (active)
CC1C(=O)OC2CCN3CC=C(COC(=O)C(C)(O)C1(C)O)C23 (centres undefined)	inactive
CC(=O)NCC1=C(c2ccc3ccccc3c2)C[C@@H]2CC[C@H]1N2Cc1ccco1	inactive
O=P(OC1=CCCCC1)(c1ccccc1)c1ccccc1	inactive
COC(=O)C[C@H]1CC[C@H]2NC[C@@H](O)COC[C@@H]2O1	inactive
CCn1cc(CN2CCCC(C(=O)c3cccc(C(F)(F)F)c3)C2)cn1 (centres undefined)	inactive
C[C@H]1CN([C@@H](C)CO)C(=O)CCCn2nncc2CO[C@H]1CN(C)C(=O)Oc1cccc2ccccc12	inactive
CCN(CC)CCOC(=O)c1cc2cc(COC)ccc2o1	28.2 µM (active)
CCOC(=O)c1c(-c2ccccc2)oc2ccc(OC(=O)N(C)C)cc12	3.16 µM (active)

SMILES	Potency
CCOc1ccc(CNC(=O)c2cccc(Nc3nc4ccccc4n4nnnc34)c2)cc1OC	inactive
O=C(Nc1ccc(Cl)cc1C(=O)c1ccccc1)c1cc(Cl)cc(Cl)c1	inactive
Fc1ccc(C2N3CCCN23)cc1 (centres undefined)	28.2 µM (active)
CCC(C)(O)C(=O)OC1C(=O)OC2CC3C(C)=CC(=O)C(O)C3(C)C3C4(O)OCC23C1C(C)C4O (centres undefined)	inactive
O=C(c1ccccc1[N+](=O)[O-])N1CCC2(CC1)OCCO2	inactive
ClCCN(CCCl)c1ccc(C=Nc2ccc(/C=C/c3ccnc4ccccc34)cc2)cc1	inactive
COC(=O)C1=C(c2ccc(OCc3ccccc3)cc2)C[C@@H]2CC[C@H]1N2C(=O)NCc1cccc(F)c1	inactive
Cc1ncoc1C(=O)NCC1=C(c2cccc3ccccc23)C[C@@H]2CC[C@H]1N2Cc1ccco1	inactive
c1ccc(N2Cc3ccccc3-n3nncc3C2)nc1	inactive
COC(=O)C1=C(c2ccc(OCc3ccccc3)cc2)C[C@@H]2CC[C@H]1N2C(=O)NCc1ccc(Cl)cc1	inactive
COc1ccc(C2C=C(C)Oc3c2c(=O)oc2ccccc32)cc1OC (centres undefined)	inactive
COc1ccc(NC(=O)N2Cc3ccccc3-n3nncc3C2)cc1	inactive
CCOC(=O)[C@]12Cc3cc(OC)ccc3[C@H]1N(C(C)C)C(=O)c1ccccc12	inactive
CC/C(=N\NC(=O)c1ccccc1O)c1c(O)n(Cc2ccccc2)c(=O)[nH]c1=O	inactive
O=c1[nH]c2ccccc2n1C1CCN(C(c2ccccc2)c2nnnn2Cc2ccccc2)CC1 (centres undefined)	inactive
COc1ccc(S(=O)(=O)NCc2ccc(C(=O)N3CCC4(CC3)OCCO4)cc2)cc1	inactive
Cc1nc2nc(C)c(CCC(=O)N3CCC4(CC3)OCCO4)c(C)n2n1	inactive
CN1CCN(C(=S)SCC(=O)Nc2ccc(Cl)cc2C(=O)c2ccccc2)CC1	inactive
COc1cccc(C(c2nnnn2-c2ccc3c(c2)OCCO3)N2CCC3(CC2)C(=O)NCN3c2ccccc2)c1OC (centres undefined)	inactive
CCOC(=O)[C@]12Cc3ccccc3[C@H]1N(C1CCCCC1)C(=O)c1cc(OC)ccc12	inactive
CCN1CCN(C(=O)Cc2coc3cc(C)cc(C)c23)CC1	inactive
CCOc1ccc(-c2cc(C)n3nc(C(=O)Nc4ccc(C)c(C)c4)cc3n2)cc1	3.55 µM (active)

SMILES	Potency
O=C(NC1CCCCC1)N1Cc2cc(N3CCCCC3)ccc2-n2nncc2C1	inactive
CN(C)C(=O)Oc1ccc2c(c1)O/C(=C\c1ccccc1)C2=O	inactive
CCOC(=O)c1c(N)n(Cc2ccccc2)c2nc3ccccc3nc12	28.2 µM (active)
Cc1cc(OCc2cc(C(=O)O)oc2C)c2c3c(c(=O)oc2c1)CCCC3	28.2 µM (active)
COc1ccc(-n2nnnc2C(c2cccc3ccccc23)N2CCC(n3c(=O)[nH]c4ccccc43)CC2)cc1 (centres undefined)	inactive
O=C(c1cc2nc(-c3ccccc3)cc(-c3ccccc3)n2n1)N1CCC2(CC1)OCCO2	35.5 µM (active)
O=C(O)/C=C/c1ccc2c(c1)OCO2	inactive
O=c1c2ccccc2[nH]c(=S)n1-c1cccc(Cl)c1	inactive
O=C(c1cc(-c2ccncc2)nc2ccccc12)N1CCC2(CC1)OCCO2	28.2 µM (active)
COc1cc([C@@H]2c3cc4c(cc3[C@H](OC(C)=O)[C@H]3COC(=O)[C@H]23)OCO4)cc(OC)c1OC	inactive
c1cc2c(cc1C1OCC3C(c4ccc5c(c4)OCO5)OCC13)OCO2 (centres undefined)	inactive
C[C@H]1CN([C@@H](C)CO)C(=O)CCCn2nncc2CO[C@H]1CN(C)C(=O)Oc1ccccc1	inactive
COc1ccc(-c2nc(CS(=O)CC(=O)N3CCC4(CC3)OCCO4)c(C)o2)cc1 (centres undefined)	31.6 µM (active)
CC(=O)OC1C2(CC3N4C(=O)C5(CO)SSC4(CC31O)C(=O)N5C)OC(C)C(C)(C)C2=O (centres undefined)	inactive
O=C(CCCn1c(=O)[nH]c2cc(Cl)ccc2c1=O)N1CCC2(CC1)OCCO2	28.2 µM (active)
O=C(c1cc(S(=O)(=O)N2CCOCC2)ccc1F)N1CCC2(CC1)OCCO2	inactive
CC(=CCOc1ccc2ccc(=O)oc2c1)C1=CC(=O)C(C)(C)O1	inactive
CC(C(=O)Nc1ccc(Cl)cc1Cl)N1CC=C(c2ccccc2)CC1 (centres undefined)	28.2 µM (active)
O=C(NCC1=C(c2ccc3ccccc3c2)C[C@@H]2CC[C@H]1N2Cc1ccco1)c1cccs1	inactive
CCOC(=O)c1cccc(C2=C(CNC(=O)c3ccncc3)[C@H]3CC[C@@H](C2)N3Cc2ccccc2)c1	inactive

Source: PubChem BioAssay AID651965 (National Center for Advancing Translational Sciences (NCATS), 2013)
